Screening results: PubChem BioAssay, Center for Chemical Genomics, University of Michigan
Only a selection was taken, and hits are over-represented in it overall.
Dicer processing: inhibitors of human Dicer processing of pre-microRNA; Q9UPY3; cat-ELCCA pre-miR-21 Dicer processing, chemiluminescence; stronger effect = higher value; z-score at 25 µM; hit rate 6% among 47,000; in the data active = z-score above about 3, passing the limit was not always enough;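 also: plate controls were vehicle for no effect and no enzyme for full effect; higher signal means more uncleaved substrate so more Dicer inhibition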
Numbers without * were called inactive.

SMILES	Dicer processing
COc1ccc(OC)c(C2Oc3ccccc3C3CC(c4ccccc4O)=NN32)c1 (configuration not stated)	6*
CCOC(=O)CSc1sc(C(C)=O)cc1[N+](=O)[O-]	-2
O=C(CN1C(=O)c2ccccc2S1(=O)=O)c1ccccc1	-1.1
Cc1c(Cc2ccc(Cl)cc2)c(NCCCn2ccnc2)n2c(nc3ccccc32)c1C#N	4.4*
Nc1nc(Cc2cc3ccccc3[nH]2)nc(NC2CCCCC2)n1	4*
O=C(c1cc(-c2ccccc2)nc2ccccc12)N1CCOCC1	1.5
COc1cc2c(cc1OC)CN(S(=O)(=O)c1ccc3c(c1)CCC(C)(C)O3)CC2	-0.69
CC(C)CNC(=S)NC(=O)c1csc([N+](=O)[O-])c1	1.1
C#CCOC(=O)Nc1ccc(OC(C)C)nc1	0.21
CCCc1nnc(N2C(=O)c3oc4ccc(F)cc4c(=O)c3C2c2ccc(O)c(OCC)c2)s1 (configuration not stated)	-0.13
CCOc1ccc(N2C(=O)C3C(c4ccc(C)cc4)OC4(C(=O)c5ccccc5C4=O)C3C2=O)cc1 (configuration not stated)	3.4*
O=c1oc(-c2ccco2)nc2cc(Cl)ccc12	2.6
CN1CCN(C(=O)c2cnn3c2NC(c2ccc(Br)cc2)CC3C(F)(F)F)CC1 (configuration not stated)	4.7*
COc1ccccc1C(=O)CC1(O)C(=O)N(CCc2ccccc2)c2ccc(Br)cc21 (configuration not stated)	4.3*
COC(=O)C1=C(C)NC2=C(C(=O)CCC2)C1c1cccc(Br)c1 (configuration not stated)	-0.4
CN(C(=O)Cn1c(-c2cncs2)nc2ccccc21)c1ccccc1	0.95
CCOCCOC(=O)C1=C(C)NC2=C(C(=O)CCC2)C1c1coc2ccccc2c1=O (configuration not stated)	-0.71
CCCOc1ccc(C2C3=C(CC(C)(C)CC3=O)NC3=C2C(=O)CC(C)(C)C3)cc1	-0.5
O=C(NCc1ccc(S(=O)(=O)Nc2ccc3c(c2)OCCO3)s1)c1ccccc1	3.2*
N/C(=N\N=C\c1cccs1)SCc1ccccc1	2.9
Oc1cc2c(cc1C(c1ccc(C(F)(F)F)cc1)N1CCCCC1)OCO2 (configuration not stated)	3.8*
CS/C(=C(/C#N)S(=O)(=O)C(C)C)N1CCCCC1	4.2*
CCCCOc1cccc(C2c3c(oc4ccccc4c3=O)C(=O)N2c2nnc(C)s2)c1 (configuration not stated)	-1.2
CCN1C(=O)c2cccc3c(S(=O)(=O)NCCCCCC(=O)O)ccc1c23	-2.9
CCCN1C(=O)C(O)(CC(=O)c2ccc3c(c2)OCO3)c2cc(Br)ccc21 (configuration not stated)	2.8
SMILES	Dicer processing
Cc1ccc(Cn2nnc(-c3cc(Cl)cc(Cl)c3)n2)cc1	2
Cc1ccc(N2C(=O)SC(Nc3ccc(C(=O)O)cc3)C2=O)cc1C (configuration not stated)	1.3
CCCCCc1c(O)nc(SCCN(C)C)[nH]c1=O	1.2
Cc1cc(C)nc(SCC(=O)N2c3ccccc3CCc3ccccc32)n1	1.6
CN(C)C(=S)Nc1ccc(F)cc1F	7.7
Cn1c(=O)[nH]c(=O)c2c1nc(NCc1ccco1)n2Cc1ccc(F)cc1	-2.7
CN(C)c1ccc(-c2nc3cc(N)ccc3o2)cc1	3.4*
CCSc1nc(O)c(C(c2ccccc2)c2ccccc2)c(=O)[nH]1	-0.45
COc1ccc(Oc2coc3cc(OC(=O)c4ccc(Br)cc4)ccc3c2=O)cc1	5.4*
O=C(c1ccco1)c1cn(CCOc2ccccc2)c2ccccc12	-0.39
O=C(c1ccncc1)N(c1ccc2oc(=O)sc2c1)S(=O)(=O)c1ccc(Cl)cc1	2.9
CCOC(=O)CCN1C(=O)c2ccccc2C1=O	0.31
Cc1ccc(C2Nc3ccccc3NC3=C2C(=O)CC(C)(C)C3)c(O)c1 (configuration not stated)	1.3
O=C1NC(c2ccc([N+](=O)[O-])s2)Nc2ccc(Cl)cc21 (configuration not stated)	2.1
Cc1nc2ccccn2c1C(=O)NNS(C)(=O)=O	0.01
CCOc1ccc(N2C(=O)C3ON(c4ccccc4)C(c4ccco4)C3C2=O)cc1 (configuration not stated)	-1.3
CCc1ccccc1NNC(=O)CCc1ccccc1	-0.71
CN(C)/C=C1\SCc2ccccc2C1=O	-1.5
O=C(Nc1ccc(Cl)cc1O)c1ccco1	5.7*
N#Cc1cnc(Nc2nc3ccccc3s2)nc1-c1ccccc1	0.16
OCCSc1nc2ccccc2n1CCOc1ccccc1	3.9*
CCCN/C(C)=C(/C(=O)OCC)C(=S)Nc1ccc(OCC)cc1	2
NC1=NC(c2ccncc2)n2c(nc3ccccc32)N1 (configuration not stated)	0.89
COC(=O)c1cc(-c2ccc(S(=O)(=O)N3CCOCC3)cc2)c(C(F)(F)F)s1	-1.4
COc1ccc(OC)c(C(=O)c2coc3ccc(O)c(CN(C)C)c23)c1	0.83
SMILES	Dicer processing
COCCOC(=O)c1c(C)oc2ccc(OCc3ccc(F)cc3)cc12	0.37
Cc1ccc(/C(O)=C2\C(=O)C(=O)N(CCCn3ccnc3)C2c2ccco2)cc1 (configuration not stated)	0.48
CCOC(=O)c1c(NS(C)(=O)=O)sc(C)c1C	-0.77
O=[N+]([O-])c1ccc(N/N=C2\CCOc3ccc(F)cc32)cc1	-2
COC(=O)c1ccccc1C(=O)c1ccc(Cl)cc1	1.1
COc1cccc(C2Nc3ccc(C)cc3-c3cc(C)nn32)c1OC (configuration not stated)	1.9
CCCOc1ccc(-c2cc(OCC)c3c(C)oc(C)c3c(=O)c2)cc1	0.04
CCC(=O)Oc1cc(C)c2sc3ccccc3c(=O)c2c1	4.4*
Cc1cc(Br)c(NC(=O)C(Cl)Cl)c(Br)c1	0.14
COc1ccc(OC)c(C2C(C#N)=C3N=C(N)c4ccccc4N3C3=C2C(=O)CC(C)(C)C3)c1 (configuration not stated)	4.8*
Cc1cc(C)nc(Nc2nc(-c3ccc(O)c(O)c3)cs2)n1	8.6*
CS(=O)c1sc(Cl)c2c1C(=O)CCC2 (configuration not stated)	-1.4
COc1ccc(C2SCCN2S(=O)(=O)c2ccc(C)cc2)cc1 (configuration not stated)	-1.4
NC(=S)Nc1ccccc1C(F)(F)F	-0.1
NC(=O)c1nnn(Cc2ccccc2Cl)c1N	0.22
CCOC(=O)c1c(C)n(-c2ccccc2)c2ccc(OC(=O)c3cccnc3SCC)cc12	-0.1
S=c1nc(-c2ccccc2)n(Cc2ccccn2)c2c1CCCC2	2
CCN(CC)C(=O)Nc1ccc(OC)cc1	0.09
COc1ccc(-c2ccc(-c3noc(-c4cccc(OC)c4)n3)c(OC)n2)cc1	-0.9
Cc1ccc(-n2c(-c3ccc(Cl)c(C)c3)csc2=N)c(C)c1	-0.17
COc1ccc(-c2cnc(NCc3ccc(Cl)cc3)n2C)cc1	-0.45
Cc1oc2cc(O)cc(O)c2c(=O)c1-c1ccccc1	1.3
Cc1nn(-c2c(Cl)cc(C(F)(F)F)cc2Cl)c(C)c1C(=O)O	0.18
O=C1C=CC2(C=C1)CC1(CCCCC1)N=C2SCc1ccccc1	2.9
CCOc1cc(C2C(C(=O)OC3CCCC3)=C(C)NC3=C2C(=O)CC(c2cccs2)C3)ccc1O (configuration not stated)	2.3
O=C(Nc1ncc2c(n1)CC(c1ccccc1)CC2=O)c1ccco1 (configuration not stated)	4.2*
O=C(Nc1cc(-c2nc3cc(Cl)ccc3o2)ccc1Cl)c1ccco1	1.2
N#Cc1ccccc1N=Nc1c(O)ccc2ccccc12	1.3
